Consider 56 sequences from the supplement of paper PMC7726561.

The full ranking holds about 1,400 sequences; the median of “thermal melting temperature (Tm) of peptide-HLA complex” is about 60, and the lowest 2% start at about 45. The full list was thinned out, with the lowest values kept by preference.
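Also: lysates heated 10 min at 37–73 °C, complexes pulled down with pan-HLA I antibody, peptide signal by DIA-MS relative to 37 °C, Tm where half the complex is unfolded.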

This test concerns the target HLA-B*07:02. Nature of the test: thermal melting temperature (Tm) of peptide-HLA complex; higher = more thermostable pHLA complex. To be noted: C1R-B*07:02.
On to HPVVSSVPL, for which the thermal melting temperature is 57.8 °C.

The sequence IPRSITVLV came in with a thermal melting temperature of 62.4 °C. In turn, GPRSAQVAQSL had a thermal melting temperature of 40.4 °C.

Sequence SPKSPTAAL registered a thermal melting temperature of 60.1 °C.

In the case of AVDPNRAVPL, the thermal melting temperature came out at 60.5 °C. APKPGGLSL: the thermal melting temperature came to 61.7 °C. Next, LPSGDRVAVSV: 61 °C.

KPWLRALQL registered a thermal melting temperature of 59.7 °C. Next, LPSWGRAEL: 62.8 °C; RPAAGFVAGL: 57 °C; RPAANPIQFTL: 59.8 °C. The result for RPYGVGLLI reads 59 °C; that for SPAPPLLHV, 60.8 °C. On to RPGWLTVSL, for which the thermal melting temperature is 59.2 °C.

Sequence LPELKSTL came in with a thermal melting temperature of 60.8 °C. In the case of VPNQKRLTLL, the thermal melting temperature is 62.4 °C. Next, IPRPDGIEW: 58.4 °C; IVDSARSIL: 57.8 °C. Consider APRQVLDLEDL, for which the thermal melting temperature is 60.9 °C. The result for SPTLPAARSSL reads 56.9 °C; that for QPATPGLGM, 57 °C. APRPDRLVNRL: the thermal melting temperature was found to be 57.3 °C. Next, VPNWHRDLV: 58.3 °C; GPMNLRAAF: 62.1 °C. The result for RPASGSPFQL reads 52.6 °C; that for QPIPFPKEAL, 60.7 °C. Sequence VARPLSTAL showed a thermal melting temperature of 59.6 °C. The result for RPTEGVQAL reads 54.3 °C; that for RPAQVSQPF, 60.2 °C. The sequence LPRSINTDTL had a thermal melting temperature of 58.5 °C. Next, VPKPPSIEEF: 62.3 °C; YPPNPWREI: 59.3 °C. IPFSNPRVL returned a thermal melting temperature of 61.4 °C. The result for RPSLLPLH reads 61.5 °C. The result for LPRPWSVPPL reads 60 °C; that for TPINKPPVL, 56 °C; that for RPHAFQVIL, 60.2 °C. YPRPLLIAF: the thermal melting temperature stood at 62 °C.

On to SPRAPVSPLKF, for which the thermal melting temperature came to 59.5 °C. The sequence HPRKGFPGSL came in with a thermal melting temperature of 45 °C.

The sequence LPQYRLISI registered a thermal melting temperature of 61.3 °C. As for KPKFILSVL, the thermal melting temperature was found to be 62.7 °C. Next, SPYPGLRLISL: 62.1 °C. Next, HPRAPVLL: 59.5 °C. The result for RPFERTITM reads 56.5 °C. Consider HPAAFPLPV, for which the thermal melting temperature amounted to 57.7 °C. Next, LPSKEHVDVI: 44.8 °C; YPTISLHAL: 59.8 °C. Next, YPARYRPTAL: 58.2 °C; SPRPPAEGF: 55.8 °C; RPNGTKVAVL: 60.1 °C. Next, TPEEVRLPL: 62.1 °C; RPTGGVGAV: 54.3 °C.

As for SPANLPAVL, the thermal melting temperature stood at 62.6 °C. The result for FPRAPSTSDSV reads 57.1 °C; that for TPLGTRSGL, 55.6 °C.
